Source: PubChem (Broad Institute)
The list is not random: actives were taken first. Their share in the collection is about 3.4%.
EWS-Fli block: blocks EWS/Fli oncoprotein-driven transcription | A673 NR0B1-luciferase reporter, viability-normalised | inhibition, % at 12.6 µM | 350,000 tested, 0.67% active | AID 651661;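 active = mean inhibition of at least 50% after viability correction, with every replicate also passing that limit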;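 also: firefly luciferase signal divided by Alamar Blue viability fluorescence both relative to DMSO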
SIRT5 inh: sirtuin-5 (human) deacylase inhibition; Purified SirT5, succinyl-peptide AMC, trypsin-coupled fluorescence; inhibition, % at 15 µM; 330,000 tested, 1.1% active; in the data active = inhibition above about 15%
Target sequence (Q9NXA8 whole entry, looked up): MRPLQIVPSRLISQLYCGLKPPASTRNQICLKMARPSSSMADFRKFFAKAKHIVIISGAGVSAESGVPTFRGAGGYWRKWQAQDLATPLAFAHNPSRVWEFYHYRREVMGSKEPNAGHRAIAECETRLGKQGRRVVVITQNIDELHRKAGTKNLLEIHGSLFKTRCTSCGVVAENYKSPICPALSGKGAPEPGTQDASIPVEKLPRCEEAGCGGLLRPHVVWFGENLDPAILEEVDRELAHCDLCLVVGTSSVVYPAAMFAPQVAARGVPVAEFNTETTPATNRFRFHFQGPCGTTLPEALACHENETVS
PGC1a acetyl inh: lowers PGC1a acetylation signal in U2OS cells; 350,000 tested, 0.17% active; AlphaScreen anti-acetyl-lysine; with virally co-expressed GCN5 acetyltransferase; inhibition, % at 15.6 µM;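 active = every replicate shows inhibition of at least 40%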;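 also: 0% = neutral control wells and 100% = positive control wells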
PAX8 inh HTS: PAX8 transcriptional activity inhibition | RMG-I TPO-luciferase reporter, SteadyGlo, 24 h | inhibition, % at 12.6 µM | 360,000 tested, 1.2% active;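 active = mean replicate inhibition at least 60% with every replicate also reaching 60%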;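 also: luciferase light reporting Pax8 driven TPO promoter activity; plate controls were median of neutral control wells for no effect and mitoxantrone controls for full effect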
Ecoli rRNA inh: inhibitors of bacterial rRNA selective over humanized ribosomes | E. coli WT GFP vs humanized-ribosome RFP mutants, fluorescence, 24 h; stronger effect = lower value; DMSO median 0, no signal -100 | GFP signal change (wild-type ribosome), % (no concentration beside the values) | 350,000 tested, 1.6% active | AID 720706;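 active = significant combined selectivity score with lowered wild-type GFP, culture density cut under 30%, mutant RFP and density less affected; inactive = any of these conditions unmet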
LGR2 inh: blocks bursicon-induced cAMP signaling via Drosophila LGR2 | inhibition, % at 9.99 µM | 380,000 tested, 0.35% active | HEK293 LGR2, CRE-luciferase, bursicon-stimulated, 4 h | AID 720647;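 active = drop in luminescence signal, shown as inhibition above about 50% in the replicate tests, limit read from the data, passing the limit was not always enough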;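 also: agonist challenge used bursicon conditioned medium at about half maximal strength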
* = called active by the depositor; nt = no result given; ! = repeats disagree.

SMILES	EWS-Fli block	SIRT5 inh	PGC1a acetyl inh	PAX8 inh HTS	Ecoli rRNA inh	LGR2 inh
N#C[C@@H]1[C@@H](c2ccccc2-c2ccccc2F)[C@H](CO)N1C(=O)C1CCC1	-3	0	1	nt	0	5
COc1cccc(NC(=O)N(C)C[C@H]2Oc3cc(-c4ccccc4F)ccc3S(=O)(=O)N([C@H](C)CO)C[C@H]2C)c1	3	16*	11	nt	0	nt
Cc1cccc(N(C)S(=O)(=O)c2ccc(-c3cnc(C4CC4)o3)cc2)c1	58*	-1	nt	99*	7	-26
COc1ccc(CN2[C@@H](CO)[C@@H]3c4ccccc4NC[C@@H]32)cc1	-2	-2	4	20	0	-8
CN(Cc1ccccc1)C(=O)c1ccc(Nc2nc(C(N)Cc3ccc(C(F)(F)F)cc3)cs2)nc1 (stereo not drawn)	34	-2	nt	87*	-59	0
COc1cc(C=C2CCCC(=Cc3ccc(OCC4CO4)c(OC)c3)C2=O)ccc1OCC1CO1 (stereo not drawn)	68*	-3	nt	30	-32	38
CO[C@H]1CN(C)C(=O)c2cc(NC(=O)C3CC3)ccc2OC[C@H](C)N(C(=O)c2ccccn2)C[C@@H]1C	-6	nt	8	nt	1	6
O=C(CNC(=O)c1ccc(F)cc1)N/N=C/c1cc(Br)ccc1OC(=O)/C=C/c1ccco1	19	nt	1	43	-28*	2
Oc1ccc(/C=N\Nc2cc(N3CCOCC3)nc(N3CCOCC3)n2)c(O)c1	-4	3	-3	87*	4	29
O=C(/C=C/c1cccs1)Nc1ccncc1	-65	35*	nt	-97	9	-14
O=C(COc1ccc(Br)cc1)NCc1ccccn1	10	-2	6	nt	6	6
COC(=O)/C=C/c1ccc(-n2ccnc2)cc1	-7	-4	nt	-19	-30*	-10
O=C(NCCN1CCCC1)[C@H]1[C@H](CO)[C@H]2Cn3c(cccc3=O)[C@@H]1N2C(=O)NC1CCCC1	-8	0	nt	-7	2	-5
COc1ccccc1NC(=O)N[C@H]1CC[C@@H](CCNS(=O)(=O)c2ccc(F)cc2)O[C@@H]1CO	-3	19*	-5	6	-1	20
C=CCNC(=O)COc1c(C)ccc(C)c1C	0	23*	-2	-10	-3	-15
C=CCNC(=O)[C@@H]1[C@H]2C(=O)O[C@H](c3ccccc3)[C@H](c3ccccc3)N2[C@H](c2ccccc2OCCO)[C@@]12C(=O)N(C(=O)OCCOC)c1ccc(C#CC3(O)CCCCCC3)cc12	14	-1	nt	71*	nt	nt
CSc1nc2ccc(Br)cc2[nH]1	-3	15*	8	-2	-8	0
C[C@@H]1CN([C@@H](C)CO)C(=O)c2cc(-c3cccc(F)c3)cnc2O[C@H]1CN(C)C(=O)Nc1cc(F)ccc1F	-13	23*	8	nt	-6	18
Cc1ccc(S(=O)(=O)N2CCCCC2)cc1C(=O)N(C)CC(=O)Nc1ccc(Cl)c(C(F)(F)F)c1	nt	-1	nt	nt	-8	14
COC(=O)c1cc(C(=O)N2CCN(C(=O)c3ccco3)CC2)cc([N+](=O)[O-])c1	6	2	0	nt	nt	-19
C/C(=N\N=C(/N)SC1CC(=O)N(c2ccc(Cl)c(Cl)c2)C1=O)c1cccs1 (stereo not drawn)	9	-5	-6	nt	-39*	-13
Cc1onc(-c2ccccc2)c1C(=O)NC(=S)NNC(=O)c1ccccc1O	3	1	nt	31	-25	-11
Cc1ccc(NC(=S)NCc2ccco2)c(C)c1	-4	80*	nt	7	2	1
Cc1ccc(S(=O)(=O)Nc2ccc3c(c2)C(=O)N([C@H](C)CO)C[C@@H](C)[C@H](CN(C)S(=O)(=O)c2ccccc2)OCCCC[C@H](C)O3)cc1	3	10	-11	80*	-2	-14
O=C(NCc1ccc2c(c1)OCO2)c1nc(S(=O)(=O)Cc2ccccc2)ncc1Cl	nt	0	-74	22	-13	1
SMILES	EWS-Fli block	SIRT5 inh	PGC1a acetyl inh	PAX8 inh HTS	Ecoli rRNA inh	LGR2 inh
CO[C@H]1CN(C)C(=O)c2ccc(NS(=O)(=O)C3CCCCC3)cc2OC[C@@H](C)NC[C@@H]1C	nt	nt	nt	nt	4	nt
O=C(Nc1cccc(F)c1)N1C[C@@H]2N[C@H](C1)C2c1ccc(-c2ccccc2F)cc1 (stereo partly drawn)	7	6	1	0	-61	8
COc1ccccc1NC(=O)N1CCN(c2cccc(C(F)(F)F)c2)CC1	nt	18*	-10	nt	-34	6
CO[C@H]1CN(C)C(=O)c2ccc(NC(=O)Nc3cc(F)ccc3F)cc2OC[C@H](C)N(C(=O)c2ccccn2)C[C@@H]1C	-9	1	-2	nt	-4	-2
CC(C)C(NS(=O)(=O)c1ccc2c(c1)Cc1cc(S(=O)(=O)NC(C(=O)O)C(C)C)ccc1-2)C(=O)O (stereo not drawn)	-9	25*	-14	17	4	1
Cc1nc(-c2ccccc2)sc1C(=O)NS(=O)(=O)c1ccc(CN2CCN(c3ccccc3)CC2)cc1	-104	22*	nt	-29	-41	1
O=C1NN(c2ccccc2)C(=O)/C1=C/c1ccc(-c2ccc(Cl)c(C(=O)O)c2)o1	1	14	nt	3	-1	-5
C[C@H]1CCCCO[C@@H](CN(C)C(=O)CCCN(C)C)[C@@H](C)CN([C@@H](C)CO)C(=O)c2cc(NC(=O)c3ccncc3)ccc2O1	25	4	0	-8	2	8
COc1ccccc1C(=O)NNC(=O)c1ccc2ccccc2c1O	-33	-2	nt	16	-16	1
COc1ccc(-c2ccc(C(C)=O)cc2)cc1[C@H]1[C@@H]2C=CCC[C@@]2(C)C(=O)N1Cc1ccccc1	2	-2	-8	62*	10	22
c1ccc(C(c2ccccc2)c2noc(CN3CCC(c4ccncc4)CC3)n2)cc1	10	-1	20	1	-43*	18
CC(C)NC(=O)N1[C@@H](CO)[C@@H](c2ccccc2)C12CN(C(=O)CN(C)C)C2	0	3	-5	-4	4	25
Nc1nc(-c2ccc(Cl)cc2)nc(-c2ccc(Cl)cc2)n1	-2	29*	12	-7	9	9
COc1ccc(-c2csc(CCn3nc(C)cc3C)n2)cc1OC	3	0	5	-10	2	-16
CC(C)CC#Cc1cnc2c(c1)C(=O)N([C@H](C)CO)C[C@H](C)[C@H](CN(C)S(C)(=O)=O)O2	-9	-1	28	nt	0	-4
CC(C)C#Cc1cnc2c(c1)C(=O)N([C@@H](C)CO)C[C@H](C)[C@H](CN(C)C(=O)c1ccccc1)O2	-15	17*	-1	-16	nt	nt
O=C1CCCc2ccccc2N1Cc1ccccc1Cl	nt	nt	-8	nt	nt	nt
